Hits are enriched below; roughly 0.3% of the tested compounds scored in any of these assays.
hcGAS inh – inhibitors of human cGAS; Q8N884; recombinant h-cGAS, ATP depletion, Kinase-Glo luminescence; AID 1259398; inhibition, % at 12.5 µM; hit rate 0.081% among 290,000;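 further: 0% = vehicle reaction and 100% = reaction without DNA for no activity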
NPYLR7 agonist – mosquito NPYLR7 agonism. HEK293T NPYLR7/Galpha15, GCaMP6s calcium fluorescence. hit rate 0.15% among 270,000. activation, % at 10 µM; in the data active means activation above about 40%;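 further: 0% = vehicle and 100% = reference agonist at the receptor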
mcGAS lum – inhibitors of mouse cGAS. Q8C6L5. recombinant cGAS, Kinase-Glo ATP depletion luminescence. inhibition, % at 12.5 µM. hit rate 0.15% among 160,000. AID 1259399;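 further: 0% = negative control wells and 100% = reference inhibitor with no enzyme activity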
Target sequence (Q8C6L5 whole entry, looked up): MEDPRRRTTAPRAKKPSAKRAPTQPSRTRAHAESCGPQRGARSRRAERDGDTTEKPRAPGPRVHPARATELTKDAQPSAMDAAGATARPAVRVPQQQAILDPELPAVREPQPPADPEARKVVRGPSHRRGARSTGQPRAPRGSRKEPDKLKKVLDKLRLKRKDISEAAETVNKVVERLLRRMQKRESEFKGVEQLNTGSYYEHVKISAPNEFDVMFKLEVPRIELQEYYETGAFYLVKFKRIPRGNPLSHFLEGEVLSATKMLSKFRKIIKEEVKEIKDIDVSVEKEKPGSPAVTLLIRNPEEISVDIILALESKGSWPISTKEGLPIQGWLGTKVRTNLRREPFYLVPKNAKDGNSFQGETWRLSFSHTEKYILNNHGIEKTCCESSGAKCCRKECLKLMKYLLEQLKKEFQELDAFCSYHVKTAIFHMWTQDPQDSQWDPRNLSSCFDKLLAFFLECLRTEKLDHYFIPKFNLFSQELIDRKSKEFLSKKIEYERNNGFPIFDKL
An asterisk follows results filed as active; nt = no result given; ! = repeats disagree. Unless noted, no stated cut-off is given here; in the data, active means inhibition above about 40%; inactive means the rest.

SMILES | hcGAS inh | NPYLR7 agonist | mcGAS lum
CC(C(=O)NC(=O)NC1CCCC1)N1CCN(Cc2ccsc2)CC1 (centres undefined) | -4 | -1 | -7
COc1cccc(CN2COc3ccc4c(c3C2)O/C(=C\c2ccncc2)C4=O)c1 | 5 | 66* | 11
c1cnc(-c2cc(NC3CCNCC3)nc3[nH]ccc23)nc1 | 46* | 30 | -3
CCOc1cc(/C=C2\SC(=S)N(NC(=O)c3ccccc3O)C2=O)ccc1O | -8 | 59* | 8
COc1ccc(/C=C/C(=O)NCCSc2ncc(-c3ccccc3)[nH]2)cc1OC | -7 | 1 | -8
O=C(Nc1ncccc1O)c1nc(-c2ccccc2)n2c1CCCCC2 | 66* | 11 | -13
O=C(Oc1cc(OC(=O)c2ccccc2)c2c(c1)O[C@H](c1ccc(OC(=O)c3ccccc3)c(OC(=O)c3ccccc3)c1)[C@@H](OC(=O)c1ccccc1)C2)c1ccccc1 | -6 | -6 | nt
Oc1c2cccnc2cn1Cc1csc(Cc2ccccc2)n1 | -3 | 0 | -11
O[C@@H]1CN(Cc2ccncc2Cl)CC[C@H]1c1ccc2c(c1)OCO2 | -4 | 49* | nt
O=C(Nc1ccc(NC2CCCCC2)cc1)c1nccc2ccccc12 | -4 | 1 | nt
O=C1NC(CCc2ccccc2)(C2CCNCC2)C(=O)N1Cc1cnccn1 (centres undefined) | -3 | 3 | -16
Cc1ccc(C=C(C#N)S(=O)(=O)c2ccc(Br)cc2)o1 | -6 | 5 | nt
COc1ccc(CCN2C3CCC2CC(NC(=O)C24CC[C@@](C)(C(=O)O2)C4(C)C)C3)cc1OC (some centres undefined) | -3 | 4 | -3
CCc1csc(CNC(=O)c2ccc(N3CCC(COC)C3)nc2)n1 (centres undefined) | -3 | 6 | nt
COc1ccc(CCN2COc3ccc4c(c3C2)O/C(=C\c2ccncc2)C4=O)cc1OC | -2 | 55* | 11
CCOC(=O)c1cc(-c2ccc(N3CCN(C(=O)c4cccnc4SCC)CC3)cc2)n(-c2cccc(F)c2)n1 | -7 | 24 | -6
O=C(Nc1ccc(C(=O)N2CCCC2)cc1)C1COc2ccccc2O1 (centres undefined) | 1 | 0 | nt
COc1ccc(OC)c(CCNc2nc3cnc(-c4cccc5ccccc45)cc3n2C)c1 | -6 | 59* | -7
Cc1cc(C)n(-c2cc(NCCNC(=O)Nc3cccc(Cl)c3)nc(C)n2)n1 | 2 | -5 | -5
CC(C)N(Cc1ccc(C(O)(c2ccc(F)cc2)c2ccc(F)cc2)o1)Cc1cccs1 | -8 | 18 | -3
Cc1cc(-c2csc(CN3C(=O)CNC3=O)n2)cc(C)c1F | -2 | -4 | -10
N=C(N)c1ccc(OCCCCCOc2ccc(C(N)=O)cc2)cc1 | -6 | 5 | 0
Cc1cc2c(c(-c3cccs3)c1)OC(CN)C2 (centres undefined) | -9 | 0 | nt
CCN(Cc1csc(COc2cccc(C)c2C)n1)C(=O)c1ccccc1F | -3 | 25 | 88*
COc1ccc(C2=NN(C(=O)CN3CCC4(CC3)OCCO4)C(c3ccccc3OC)C2)cc1 (centres undefined) | 78* | 14 | -3
SMILES | hcGAS inh | NPYLR7 agonist | mcGAS lum
Cn1cnc(-c2ccc(F)cc2)cc1=O | -6 | -3 | -7
CCC(C)N(C(=O)CN1CCN(c2ccc(F)cc2)CC1)C1CCS(=O)(=O)C1 (centres undefined) | -1 | -2 | nt
CS(=O)(=O)N1CCC(C(=O)Nc2nnc(-c3cc4ccccc4o3)o2)CC1 | 0 | 2 | nt
O=[Si]=O | -9 | -3 | 42*
O=c1oc2cc(O)ccc2cc1-c1nc2ccccc2o1 | 5 | 216* | nt
CCOc1cc2c(cc1C=C(C#N)C#N)OC(C)C2 (centres undefined) | -5 | 95* | nt
OC[C@H]1OC([S-])[C@H](O)[C@@H](O)[C@@H]1O.[Au+] (some centres undefined) | 68* | -8 | 57*
O=C1/C(=C/c2ccco2)Oc2c1ccc(O)c2CN1CCN(CCO)CC1 | -1 | 56 | -9
O=C1Nc2ccc(Br)cc2C12NN=C(c1ccccc1)S2 (centres undefined) | -8 | 8 | -3
CC(C)(C#N)C(=O)NCC1(c2cccc(Br)c2)CC1 | -9 | -4 | -13
O=S(=O)(c1ccccc1)c1ccccc1Nc1ccccc1 | 78* | 0 | nt
CCOC(=O)N1CCN(c2ccc(/C=C(\C#N)c3nc4ccccc4s3)o2)CC1 | -7 | 5 | nt
CCC(C)n1cc(/C=C2/C(=O)NC(=O)N(c3ccc4c(c3)OCO4)C2=O)c2ccccc21 (centres undefined) | 0 | 52* | nt
Cc1ccc(C2=NN(C(=O)CN3CCCC3)C(c3ccccc3F)C2)cc1 (centres undefined) | -4 | -4 | -6
COc1ccc(/C=C2\Oc3c4c(cc(C)c3C2=O)OCN(CC2CCCO2)C4)cc1OC (centres undefined) | 1 | 15 | 3
FC(F)(F)c1cc(-c2ccccc2)nc2ncnn12 | -4 | 3 | -7
O=C1/C(=C/N2CCC3(CC2)OCCO3)Oc2cc(O)ccc21 | -7 | -6 | -12
Cc1cc(C)c2c(c1)OC/C(=C\c1csnn1)C2=O | -1 | -4 | 45*
CCOc1cc(-c2nn(CN3CCOCC3)c(=S)o2)cc(OCC)c1OCC | 4 | 3 | nt
CN1C(=S)N(CCCN2CCOCC2)C(=O)/C1=C/c1ccc(N(C)C)cc1 | -8 | 60* | -9
COc1ccc2ccccc2c1[C@@H]1C[C@H]2CN(C)C(=O)[C@]23CCCN13 | -3 | nt | nt
CC1=C(C(=O)OCC(C)C)C(c2ccccc2[N+](=O)[O-])NC(=O)N1C (centres undefined) | -7 | -1 | -5
Cc1nc2nc(-c3cc(Cl)ccc3O)cc(C(=O)O)c2[nH]1 | 9 | -2 | 51*
CC(=O)c1[nH]c(C)c(C(=O)NC2CCCC2)c1C | -10 | 1 | nt
COc1cc(C=C2COc3ccccc3C2=O)ccc1OCc1ccccc1 | -5 | -4 | 12
SMILES | hcGAS inh | NPYLR7 agonist | mcGAS lum
COC(=O)c1c(C)c2c(c(C)c1O)OC(=O)c1c(C)c(Cl)c(O)c(Cl)c1O2 | 22 | -1 | -2
Cc1noc2nc3c(c(C(=O)N4CCC(N5CCCC5=O)CC4)c12)CCC3 | -6 | 5 | nt
CCOc1cc(C=O)c(O)c(C=O)c1 | 15 | 827* | nt
CC(C(=O)O)N1C(=O)/C(=C/c2ccc([N+](=O)[O-])cc2)SC1=S (centres undefined) | -1 | -2 | 39
COc1cc(OC)c(C2=NOC3(CC(=O)N(c4cccc(Cl)c4)C3=O)C2)cc1OC (centres undefined) | -7 | 83* | nt
CC(C)Oc1ccccc1NC(=O)c1ccc(CN2CCCNC(=O)C2)cc1 | -6 | 3 | nt
O=C(CCCC(=O)Oc1ccoc(=O)c1)Oc1ccoc(=O)c1 | -5 | 8 | nt
CNN=Cc1cc(Br)cc(Br)c1O | 11 | 25 | 13
CN(C)CCc1cc2c(c3c1ccc1ccccc13)OCO2 | 70* | 2 | 56*
O=C(CC(c1ccccc1)c1ccccc1F)N1CCN(c2ncccn2)CC1 (centres undefined) | 2 | 16 | nt
O=[N+]([O-])c1c[n+]([O-])n(-c2cccc(Cl)c2)n1 | 3 | 74* | -1
O=C(CCn1c(=O)[nH]c2ccccc2c1=O)NCCc1ccccc1Cl | 0 | -8 | nt
NC(=O)c1cc2c(nc1-c1ccc3c(c1)OCCO3)CCC2 | -6 | -1 | nt

High-throughput results deposited in PubChem by Fisher Drug Discovery Resource Center.
